# The panel holds about 83,000 compounds, 20% with a hit somewhere; the sample as a whole holds those more often.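 Plates (96-well) were seeded with cells, treated with compound at one concentration, and incubated for 48 hours before percent growth was determined.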 A number with no mark means an inactive call. Active and inactive are the calls of the source. How the source made its calls: active means growth percent below 10; inactive means the rest.
# Key:
# Experiment in all cases: NCI-60 one-dose screen, 48 h (100 = growth as untreated, 0 = no growth, -100 = all killed)
# Conditions in all cases: 10 µM
# SK-MEL-2 melanoma = test system: SK-MEL-2 melanoma
# TK-10 renal = test system: TK-10 renal
# ACHN renal = test system: ACHN renal
# A498 renal = test system: A498 renal
# CCRF-CEM leukemia = test system: CCRF-CEM leukemia
# MOLT-4 leukemia = test system: MOLT-4 leukemia
# RPMI-8226 leukemia = test system: RPMI-8226 leukemia
# OVCAR-8 ovarian = test system: OVCAR-8 ovarian
# OVCAR-5 ovarian = test system: OVCAR-5 ovarian
# OVCAR-4 ovarian = test system: OVCAR-4 ovarian
# SK-OV-3 ovarian = test system: SK-OV-3 ovarian
# OVCAR-3 ovarian = test system: OVCAR-3 ovarian
# HS 578T breast = test system: HS 578T breast
# NCI/ADR-RES ovarian = test system: NCI/ADR-RES ovarian
# SN12C renal = test system: SN12C renal
# UO-31 renal = test system: UO-31 renal
# SR leukemia = test system: SR leukemia
# IGROV1 ovarian = test system: IGROV1 ovarian
# CAKI-1 renal = test system: CAKI-1 renal
# EKVX NSCLC = test system: EKVX NSCLC
SMILES,growth (SK-MEL-2 melanoma),growth (TK-10 renal),growth (ACHN renal),growth (A498 renal),growth (CCRF-CEM leukemia),growth (MOLT-4 leukemia),growth (RPMI-8226 leukemia),growth (OVCAR-8 ovarian),growth (OVCAR-5 ovarian),growth (OVCAR-4 ovarian),growth (SK-OV-3 ovarian),growth (OVCAR-3 ovarian),growth (HS 578T breast) [%],growth (NCI/ADR-RES ovarian),growth (SN12C renal),growth (UO-31 renal),growth (SR leukemia),growth (IGROV1 ovarian),growth (CAKI-1 renal),growth (EKVX NSCLC) [%]
CSc1nc(S(C)(=O)=O)nc2[nH]c(=O)[nH]c12,106%,119%,97.7%,118%,117%,116%,123%,108%,96.3%,117%,115%,115%,111,110%,,,,,,
Cc1ccc(C2=NN(c3ccc(S(C)(=O)=O)cc3)C(=O)CC2)cc1,6.35% (active),67%,54.5%,,14.9%,20%,,31.8%,,60.8%,19.9%,-14.7% (active),,6.72% (active),39.7%,41.1%,4.47% (active),59.2%,,
C#CC(C)(O)[C@@H]1C[C@H](CC(=O)O)C1(C)C (stereo partly drawn),108%,114%,110%,110%,,114%,109%,112%,102%,117%,116%,119%,105,111%,108%,87.1%,88.9%,,96%,
CCC1NC(=O)c2cc(S(N)(=O)=O)c(Cl)cc2N1 (stereo not drawn),,106%,108%,110%,97.7%,113%,109%,100%,105%,130%,118%,126%,112,108%,94%,98.8%,103%,120%,104%,109
Cc1nn(-c2ccccc2)c2nc(Cl)c(C=O)c(-c3ccccc3)c12,114%,113%,114%,78.6%,36.3%,,,99.9%,99.8%,102%,116%,106%,112,82.8%,98.2%,48.1%,,,,
COc1ccc2nc3cc(Cl)ccc3c(N)c2c1,-71.2% (active),-68.7% (active),-99.5% (active),,-5.6% (active),-55.4% (active),-1.72% (active),-44.4% (active),-91.8% (active),-98% (active),-97.7% (active),-93.7% (active),,-97.2% (active),-80.3% (active),-74% (active),-39.1% (active),-33% (active),-55.6% (active),
Cc1cc(CC(C)CC(C)(C)C)n(O)c(=O)c1 (stereo not drawn) (tested in a mixture with another compound),,75%,9.73% (active),62.4%,11.4%,-6.44% (active),39.8%,20%,41.4%,22.4%,57.6%,24.2%,62.8,0.595% (active),13.2%,0% (active),2.72% (active),9.36% (active),34.3%,24.2
O=C(Nc1ccc(OCc2nnc(-c3ccc(Cl)cc3)o2)c(F)c1)Nc1ccc(Cl)c(C(F)(F)F)c1,-20.2% (active),15.5%,0.519% (active),-23.7% (active),4.05% (active),-1.55% (active),-22.2% (active),11.6%,26.6%,17.2%,35.2%,0.829% (active),14.5,7.99% (active),,,-15.4% (active),,13.3%,
CC(=O)O[C@@]12CO[C@@H]1C[C@H](O)[C@@]1(C)C(=O)[C@H](O)C3=C(C)[C@@H](OC(=O)[C@H](O)[C@@H](NC(=O)OC(C)(C)C)c4ccccc4)C[C@@](O)([C@@H](OC(=O)c4ccccc4)C12)C3(C)C (stereo partly drawn),,42.1%,56.9%,22.6%,29.9%,25.4%,25.4%,38.4%,40.1%,58%,47.3%,7.26% (active),12.3,-21.2% (active),56.3%,33.5%,11.1%,39.2%,4.8% (active),59
CCc1cc(Cl)c(OC)c(C(=O)NCC2CCCN2CC)c1O (stereo not drawn),,104%,88.5%,70.1%,96%,88%,95.8%,92.5%,88.2%,86.5%,79.9%,100%,88.7,94.2%,92.5%,61.4%,81.6%,98.4%,72.2%,82.4
Cc1cn(-c2cccc(NC(=O)c3ccc(C)c(Nc4nccc(-c5cccnc5)n4)c3)c2)cn1,75.8%,-46.3% (active),-31.9% (active),,,5.78% (active),,0.284% (active),41.3%,-58.1% (active),-54.2% (active),-33.7% (active),,7.25% (active),-4.51% (active),-22.6% (active),1.26% (active),-11.7% (active),,
CC(=O)C1CCC2C3CC=C4CC(SC(=N)N)CCC4(C)C3CCC12C (stereo not drawn),,66.8%,54.4%,78.3%,6.89% (active),-5.72% (active),-7.56% (active),30.8%,80.4%,50.1%,75%,63.1%,72.6,38.2%,47.1%,63%,-36% (active),35.7%,62.7%,55.2
C=C(NC(=O)C(=C)NC(=O)c1csc(C2=NC3c4csc(n4)C4NC(=O)c5csc(n5)C(C(C)(O)C(C)O)NC(=O)C5CSC(=N5)C(=CC)NC(=O)C(C(C)O)NC(=O)c5csc(n5)C3(CC2)NC(=O)C(C)NC(=O)C(=C)NC(=O)C(C)NC(=O)C(C(C)CC)NC2C=Cc3c(C(C)O)cc(nc3C2O)C(=O)OC4C)n1)C(N)=O (stereo not drawn),,27.7%,23.6%,-41.5% (active),-10.1% (active),-36.9% (active),10.1%,20.4%,34%,33.1%,99.8%,34%,42.5,86.3%,25.6%,64.7%,-7.28% (active),64.6%,71.4%,72.2
CC(C)(O)CCl,153%,111%,108%,106%,,107%,113%,102%,108%,129%,119%,114%,96,108%,106%,107%,111%,,103%,
S=C1N(c2ccccc2)CN(C2CCCCC2)CN1c1ccccc1,106%,,97.6%,103%,80.6%,125%,103%,75%,104%,96.5%,117%,106%,63.2,103%,103%,92.3%,102%,95.9%,,
O=C1Cc2cc(CCN3CCN(c4nsc5ccccc45)CC3)c(Cl)cc2N1,,104%,95.6%,64.1%,9.84% (active),81.8%,78.9%,93.7%,108%,84.1%,121%,97.6%,103,98.4%,91%,58.8%,86%,101%,86.6%,88.1
COc1ccccc1-n1c(-c2csc(NC(C)=O)n2)n[nH]c1=S,100%,89.1%,114%,,93.8%,92.3%,,104%,119%,103%,103%,117%,105,96.2%,114%,79.6%,82.8%,97.8%,,
CC(C)[N+]1(C)C2CC[C@@H]1CC(OC(=O)C(CO)c1ccccc1)C2 (stereo partly drawn),,107%,105%,92.4%,92.3%,121%,101%,104%,108%,110%,116%,125%,104,101%,103%,90.7%,123%,119%,88.4%,105

# Reference: PubChem BioAssay (NCI)
